Several values for one entry are separate records, joined by “and”; a condition that tells them apart may be missing. Equal entries are not always repeated. Records with an inconclusive call do not appear. Where a call stands in place of a potency, no number is given. Activity calls are given as the source filed them. Unless noted, calls follow the shape of the full dose curve.
Assays:
[1] = biological target: DNA dC->dU-editing enzyme APOBEC-3G (Homo sapiens) (UniProt Q9HC16); assay: qHTS for inhibitors of Vif-A3G interactions: Validation (AID 588379; active = well fitted inhibition curve with a large enough effect)
Sequence of DNA dC->dU-editing enzyme APOBEC-3G (Homo sapiens) (Q9HC16 whole entry, looked up): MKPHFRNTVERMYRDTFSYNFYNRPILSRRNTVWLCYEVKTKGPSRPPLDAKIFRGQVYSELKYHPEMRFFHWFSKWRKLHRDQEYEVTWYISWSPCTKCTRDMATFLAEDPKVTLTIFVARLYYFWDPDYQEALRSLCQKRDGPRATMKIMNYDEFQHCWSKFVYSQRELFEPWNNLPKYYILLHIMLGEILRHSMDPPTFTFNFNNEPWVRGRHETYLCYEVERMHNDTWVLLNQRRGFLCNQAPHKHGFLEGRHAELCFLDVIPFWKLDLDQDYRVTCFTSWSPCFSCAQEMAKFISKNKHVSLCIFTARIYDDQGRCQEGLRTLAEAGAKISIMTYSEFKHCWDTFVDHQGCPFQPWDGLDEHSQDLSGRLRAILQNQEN
How it was run: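 Yellow fluorescence (Ex 488, Em 500-530) of Vif-coexpressing HeLa A3G-eYFP cells, scanned by Acumen cytometer, reports blocked A3G degradation. Cells plated at 700/well overnight at 37 deg C before compound addition, then a further overnight compound incubation at 37 deg C.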

[2] = biological target: Estrogen receptor (Homo sapiens) (UniProt P03372); assay: qHTS assay for small molecule agonists of estrogen receptor alpha signaling (AID 588514)
How it was run: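 Efficacy is expressed against 20 nM 17-beta-estradiol (100%) and DMSO basal (0%); EC50 from Hill equation. Assay: beta-lactamase reporter in ER-alpha-UAS-bla HEK 293 cells, 18 h compound incubation, CCF4 detection.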

[3] = biological target: Androgen receptor (Homo sapiens) (UniProt P10275); assay: qHTS assay for small molecule agonists of androgen receptor signaling (AID 588515; active = well fitted curve in the direction sought with a large enough effect in the signal ratio, with a control signal flat; the % refers to the signal ratio); conditions: AR-UAS-bla HEK293, beta-lactamase ratio, agonist 16 h; stronger effect = higher value
How it was run: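 Stimulation of an AR-responsive β-lactamase reporter in GripTite HEK293 cells was measured after 16 h compound exposure at 37 °C, via CCF4 fluorescence after 2 h RT. EC50 from Hill fits, normalized to R1881 at 30 nM.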

[4] = biological target: Androgen receptor (Homo sapiens) (UniProt P10275); assay: qHTS assay for small molecule antagonists of androgen receptor signaling (AID 588516; active = well fitted curve in the direction sought with a large enough effect in the signal ratio, with a control signal flat, not every such curve was filed as active; the % refers to the signal ratio)
How it was run: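 Antagonist mode: inhibition of R1881-stimulated (10 nM final) bla reporter in GeneBLAzer AR HEK 293 cells, 16 h at 37C, compounds titrated. IC50 and efficacy from Hill-equation fits of 405/460–530 nm FRET ratios.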

[5] = biological target: Bile acid receptor (Homo sapiens) (UniProt Q96RI1); assay: qHTS assay for small molecule antagonists of farnesoid X receptor signaling (AID 588526)
How it was run: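 Concentration-response titrations were fitted to the Hill equation for half-maximal inhibition and maximal response, with data normalised to 50 uM chenodeoxycholic acid and DMSO control wells. Cells: FXR-UAS-bla HEK293T, dialyzed FBS.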

[6] = biological target: Glucocorticoid receptor (Homo sapiens) (UniProt P04150); assay: qHTS assay for small molecule agonists of glucocorticoid receptor signaling (AID 588532; active = well fitted curve in the direction sought with a large enough effect in the signal ratio, with a control signal flat; the % refers to the signal ratio); conditions: HeLa MMTV-bla, beta-lactamase ratio, agonist, 18 h; stronger effect = higher value; percent of dexamethasone control, DMSO zero
Sequence of Glucocorticoid receptor (Homo sapiens) (P04150 whole entry, looked up): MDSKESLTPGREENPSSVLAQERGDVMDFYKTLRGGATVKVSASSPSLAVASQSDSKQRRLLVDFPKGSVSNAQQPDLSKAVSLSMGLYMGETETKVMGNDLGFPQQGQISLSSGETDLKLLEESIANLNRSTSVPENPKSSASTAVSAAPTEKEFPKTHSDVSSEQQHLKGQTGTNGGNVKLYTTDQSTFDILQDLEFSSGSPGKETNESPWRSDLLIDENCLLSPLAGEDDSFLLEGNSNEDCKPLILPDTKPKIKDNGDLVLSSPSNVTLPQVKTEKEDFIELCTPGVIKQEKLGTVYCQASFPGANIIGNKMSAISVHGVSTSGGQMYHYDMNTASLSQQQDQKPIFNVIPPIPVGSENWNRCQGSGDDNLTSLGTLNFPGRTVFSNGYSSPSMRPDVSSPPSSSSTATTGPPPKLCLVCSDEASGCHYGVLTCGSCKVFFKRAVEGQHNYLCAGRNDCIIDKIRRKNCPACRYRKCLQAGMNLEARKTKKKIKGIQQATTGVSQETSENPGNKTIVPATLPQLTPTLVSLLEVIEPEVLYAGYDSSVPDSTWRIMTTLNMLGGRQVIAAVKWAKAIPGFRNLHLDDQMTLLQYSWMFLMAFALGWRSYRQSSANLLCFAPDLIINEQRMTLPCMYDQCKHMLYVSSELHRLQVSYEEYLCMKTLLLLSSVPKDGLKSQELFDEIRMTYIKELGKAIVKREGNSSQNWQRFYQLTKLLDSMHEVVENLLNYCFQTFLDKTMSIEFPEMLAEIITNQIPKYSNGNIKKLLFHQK
How it was run: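 Titration series, up to 92 uM, applied to GRE-bla HeLa cells for 18 h at 37 C. Detection by CCF4 FRET substrate after 2 h at RT.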

[7] = biological target: Glucocorticoid receptor (Homo sapiens) (UniProt P04150); assay: qHTS assay for small molecule antagonists of glucocorticoid receptor signaling (AID 588533; active = well fitted inhibition curve with a large enough effect in the signal ratio, with a control signal flat, not every such curve was filed as active; the % refers to the signal ratio;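 also: cells stimulated with 2 nM dexamethasone as agonist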)
How it was run: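 Antagonist-mode qHTS: compound titrations added to GRE-bla HeLa cells, then dexamethasone 2 nM final; 18 h, 37 C. CCF4 FRET fluorescence normalized to dexamethasone and DMSO; IC50 from Hill fit.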

[8] = qHTS assay for small molecule antagonists of peroxisome proliferator-activated receptor delta signaling (AID 588535; active = well fitted inhibition curve with a large enough effect in the signal ratio, with a control signal flat, not every such curve was filed as active; the % refers to the signal ratio;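 as to max response: cells co-treated with a PPAR-delta agonist as stimulator during compound exposure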); conditions: HEK293T PPARd-UAS-bla, beta-lactamase FRET ratio, 18 h; 460 nm channel
How it was run: (§1)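 Inhibition of PPAR-delta response element-driven beta-lactamase expression is measured in HEK293T cells exposed to a compound titration series for 18 hrs at 37 C. Half-maximal inhibition comes from Hill equation fitting.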

[9] = biological target: Peroxisome proliferator-activated receptor delta (Homo sapiens) (UniProt Q03181); assay: as above
Sequence of Peroxisome proliferator-activated receptor delta (Homo sapiens) (Q03181 whole entry, looked up): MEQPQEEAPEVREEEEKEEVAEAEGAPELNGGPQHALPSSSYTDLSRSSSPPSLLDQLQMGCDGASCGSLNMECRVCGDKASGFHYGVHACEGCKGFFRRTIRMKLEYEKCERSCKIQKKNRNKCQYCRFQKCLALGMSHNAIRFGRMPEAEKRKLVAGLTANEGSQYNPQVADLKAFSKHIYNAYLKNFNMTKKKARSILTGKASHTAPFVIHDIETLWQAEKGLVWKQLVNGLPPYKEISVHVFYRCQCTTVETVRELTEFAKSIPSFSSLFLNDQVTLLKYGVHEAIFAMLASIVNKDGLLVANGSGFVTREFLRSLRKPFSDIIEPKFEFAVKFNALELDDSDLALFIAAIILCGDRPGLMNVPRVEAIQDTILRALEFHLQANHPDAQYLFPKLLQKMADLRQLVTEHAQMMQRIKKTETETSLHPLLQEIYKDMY
How it was run: as §1

[10] = biological target: Vitamin D3 receptor (Homo sapiens) (UniProt P11473); assay: qHTS assay for small molecule antagonists of vitamin D receptor signaling (AID 588541);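 also: receptor activated by calcitriol during compound treatment; series mostly up to about 77 µM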
Sequence of Vitamin D3 receptor (Homo sapiens) (P11473 whole entry, looked up): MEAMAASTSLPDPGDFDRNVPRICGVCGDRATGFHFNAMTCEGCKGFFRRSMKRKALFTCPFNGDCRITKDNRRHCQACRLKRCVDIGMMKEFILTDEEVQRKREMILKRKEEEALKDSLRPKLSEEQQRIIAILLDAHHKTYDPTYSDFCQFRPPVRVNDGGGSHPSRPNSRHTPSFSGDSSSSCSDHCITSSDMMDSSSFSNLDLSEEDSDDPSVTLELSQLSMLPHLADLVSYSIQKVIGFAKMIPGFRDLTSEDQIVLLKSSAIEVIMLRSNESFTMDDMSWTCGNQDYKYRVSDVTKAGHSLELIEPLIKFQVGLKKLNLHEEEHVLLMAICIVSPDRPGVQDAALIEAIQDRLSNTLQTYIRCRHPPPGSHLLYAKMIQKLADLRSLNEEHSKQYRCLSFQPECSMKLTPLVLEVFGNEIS
How it was run: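 VDR-UAS-bla HEK293T cells (2000/well, 2% charcoal-stripped FBS) were treated with titrated compounds plus 1-alpha,25-dihydroxyvitamin D3 (50 nM or 3 nM final) for 16 h at 37 C. CCF4 beta-lactamase fluorescence was read; Hill fits gave IC50.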

[11] = biological target: Vitamin D3 receptor (Homo sapiens) (UniProt P11473); assay: qHTS assay for small molecule agonists of vitamin D receptor signaling (AID 588543)
How it was run: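 Agonist-mode beta-lactamase reporter: HEK293T VDR-UAS-bla cells in charcoal-stripped 2% FBS, compound series 16 h 37 C, CCF4 2 h RT. EC50 from Hill fit, scaled against DMSO and 50 nM calcitriol control.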

[12] = biological target: Thyroid hormone receptor beta (Homo sapiens) (UniProt P10828); assay: qHTS assay for small molecule agonists of thyroid hormone receptor beta signaling (AID 588545)
Sequence of Thyroid hormone receptor beta (Homo sapiens) (P10828 whole entry, looked up): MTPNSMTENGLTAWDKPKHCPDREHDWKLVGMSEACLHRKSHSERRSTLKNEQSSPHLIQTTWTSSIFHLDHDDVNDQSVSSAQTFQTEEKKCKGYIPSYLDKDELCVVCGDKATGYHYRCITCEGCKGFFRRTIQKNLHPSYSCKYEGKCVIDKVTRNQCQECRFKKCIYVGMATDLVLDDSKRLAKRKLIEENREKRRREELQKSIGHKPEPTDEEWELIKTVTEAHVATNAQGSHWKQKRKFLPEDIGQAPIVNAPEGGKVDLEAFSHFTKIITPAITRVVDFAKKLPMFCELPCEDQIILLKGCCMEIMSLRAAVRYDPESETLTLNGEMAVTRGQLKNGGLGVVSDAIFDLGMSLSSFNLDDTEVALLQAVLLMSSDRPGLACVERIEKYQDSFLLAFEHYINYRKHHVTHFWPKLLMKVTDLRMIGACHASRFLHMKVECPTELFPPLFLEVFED
How it was run: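 Cells (2500/well) were seeded, incubated 4 hrs at 37 C, dosed with a compound series, incubated 18 hrs, loaded with CCF4 dye for 2 hrs at RT, then read for fluorescence. Data were scaled between DMSO (0%) and 10 nM T3 (100%).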

[13] = qHTS assay for small molecule antagonists of retinoid X receptor alpha signaling (AID 588546; active = well fitted inhibition curve with a large enough effect in the signal ratio, with a control signal flat, not every such curve was filed as active; the % refers to the signal ratio;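 also: cells stimulated with 9-cis-retinoic acid as agonist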); conditions: HEK293T RXRa-UAS-bla, beta-lactamase ratio, antagonist mode; measured here: W530 green channel, cytotoxicity proxy
How it was run: (§2)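 Beta-lactamase reporter inhibition, read as CCF4 fluorescence ratio (ex 405, em 460/530 nm) after 2 h at RT. HEK293T UAS-bla cells, 2500/well, were stimulated with 9-cis-RA at 500 or 100 nM final alongside test compound for 18 h at 37 C.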

[14] = biological target: Retinoic acid receptor RXR-alpha (Homo sapiens) (UniProt P19793); assay: as above; conditions: HEK293T RXRa-UAS-bla, beta-lactamase ratio, antagonist mode
Sequence of Retinoic acid receptor RXR-alpha (Homo sapiens) (P19793 whole entry, looked up): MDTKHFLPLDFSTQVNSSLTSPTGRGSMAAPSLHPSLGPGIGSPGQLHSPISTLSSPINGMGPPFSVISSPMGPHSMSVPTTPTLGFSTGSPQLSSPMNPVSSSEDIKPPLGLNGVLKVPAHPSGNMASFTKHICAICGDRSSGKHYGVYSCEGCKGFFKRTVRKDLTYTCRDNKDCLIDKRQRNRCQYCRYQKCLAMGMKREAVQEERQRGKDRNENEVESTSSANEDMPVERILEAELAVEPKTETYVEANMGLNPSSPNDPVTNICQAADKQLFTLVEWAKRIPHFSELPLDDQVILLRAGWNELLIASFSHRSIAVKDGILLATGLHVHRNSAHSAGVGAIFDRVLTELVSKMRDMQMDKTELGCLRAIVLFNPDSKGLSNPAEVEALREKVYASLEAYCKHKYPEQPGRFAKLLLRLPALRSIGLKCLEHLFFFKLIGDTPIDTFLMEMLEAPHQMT
How it was run: as §2

[15] = biological target: Voltage-gated inwardly rectifying potassium channel KCNH2 (Homo sapiens) (UniProt Q12809); assay: qHTS Assay for Small Molecule Inhibitors of the Human hERG Channel Activity (AID 588834; active = well fitted inhibition curve with a large enough effect;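 also: top concentration of the series differs between compounds; lower thallium flux fluorescence means stronger hERG block; nearly all actives have a fitted effect of over 50% in size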)
Sequence of Voltage-gated inwardly rectifying potassium channel KCNH2 (Homo sapiens) (Q12809 whole entry, looked up): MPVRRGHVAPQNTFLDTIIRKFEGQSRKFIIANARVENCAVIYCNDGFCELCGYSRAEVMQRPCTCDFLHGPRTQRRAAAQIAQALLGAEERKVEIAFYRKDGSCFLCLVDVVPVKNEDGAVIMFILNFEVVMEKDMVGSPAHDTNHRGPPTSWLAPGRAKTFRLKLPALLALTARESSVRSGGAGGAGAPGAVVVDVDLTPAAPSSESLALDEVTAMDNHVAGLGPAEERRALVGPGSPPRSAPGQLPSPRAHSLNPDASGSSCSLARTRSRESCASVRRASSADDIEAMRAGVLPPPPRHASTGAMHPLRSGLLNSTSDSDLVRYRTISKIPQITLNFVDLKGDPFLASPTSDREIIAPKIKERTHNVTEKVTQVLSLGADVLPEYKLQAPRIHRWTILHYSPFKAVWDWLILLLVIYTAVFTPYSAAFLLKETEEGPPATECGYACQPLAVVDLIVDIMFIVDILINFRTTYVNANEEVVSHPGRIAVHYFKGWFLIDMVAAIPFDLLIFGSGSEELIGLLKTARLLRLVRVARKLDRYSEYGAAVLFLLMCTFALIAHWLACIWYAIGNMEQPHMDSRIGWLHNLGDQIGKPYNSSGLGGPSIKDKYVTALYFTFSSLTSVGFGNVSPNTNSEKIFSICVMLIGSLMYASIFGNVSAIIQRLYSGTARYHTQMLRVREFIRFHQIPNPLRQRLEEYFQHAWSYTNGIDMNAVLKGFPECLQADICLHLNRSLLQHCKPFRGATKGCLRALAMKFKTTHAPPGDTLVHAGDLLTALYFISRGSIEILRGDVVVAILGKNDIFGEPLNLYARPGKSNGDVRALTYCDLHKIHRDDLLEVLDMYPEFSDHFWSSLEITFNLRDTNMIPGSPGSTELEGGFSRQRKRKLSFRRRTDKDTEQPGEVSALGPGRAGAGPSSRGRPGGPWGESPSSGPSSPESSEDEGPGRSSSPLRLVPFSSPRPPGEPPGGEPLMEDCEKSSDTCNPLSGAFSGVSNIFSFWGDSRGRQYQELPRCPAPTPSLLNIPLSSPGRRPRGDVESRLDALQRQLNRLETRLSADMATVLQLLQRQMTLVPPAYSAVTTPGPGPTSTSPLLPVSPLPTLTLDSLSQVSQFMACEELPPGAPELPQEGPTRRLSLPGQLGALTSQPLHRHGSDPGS
How it was run: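 hERG block measured as reduced thallium-dye (FluxOR) fluorescence after stimulation buffer addition, read over 2 min. Cells were hERG-BacMam-transduced U2OS exposed to compound ~10 min […]; concentration-response fitted with Hill equation for AC50.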

[16] = biological target: Peroxisome proliferator-activated receptor gamma (Homo sapiens) (UniProt P37231); assay: qHTS assay for small molecule agonists of peroxisome proliferator-activated receptor gamma signaling (AID 588536; active = well fitted curve in the direction sought with a large enough effect in the signal ratio, with a control signal flat, not every such curve was filed as active; the % refers to the signal ratio)
Sequence of Peroxisome proliferator-activated receptor gamma (Homo sapiens) (P37231 whole entry, looked up): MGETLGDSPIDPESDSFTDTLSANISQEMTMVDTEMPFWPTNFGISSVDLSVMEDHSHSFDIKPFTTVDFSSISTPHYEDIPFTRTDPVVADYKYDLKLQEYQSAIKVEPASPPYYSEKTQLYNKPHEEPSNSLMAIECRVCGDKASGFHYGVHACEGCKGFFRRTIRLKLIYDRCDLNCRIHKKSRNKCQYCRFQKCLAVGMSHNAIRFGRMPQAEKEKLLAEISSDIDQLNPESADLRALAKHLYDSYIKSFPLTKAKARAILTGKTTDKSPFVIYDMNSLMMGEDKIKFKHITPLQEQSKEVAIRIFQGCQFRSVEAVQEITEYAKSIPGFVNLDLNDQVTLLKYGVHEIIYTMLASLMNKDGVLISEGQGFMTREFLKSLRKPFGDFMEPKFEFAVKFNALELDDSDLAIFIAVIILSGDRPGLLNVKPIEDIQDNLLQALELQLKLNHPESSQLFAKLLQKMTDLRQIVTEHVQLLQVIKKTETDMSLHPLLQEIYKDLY
How it was run: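 Beta-lactamase reporter read-out: CCF4 fluorescence (ex 405, em 460/530 nm) after 2 h at RT. HEK293 GeneBLAzer cells were treated for 16 h at 37 C. Hill fits gave EC50 and efficacy versus 2 uM rosiglitazone (100%) and DMSO (0%).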

[17] = qHTS assay for small molecule agonists of retinoid X receptor alpha signaling (AID 588544); conditions: HEK293T RXRa-UAS-bla, beta-lactamase reporter, 18 h; 530 nm emission
[18] = biological target: Retinoic acid receptor RXR-alpha (Homo sapiens) (UniProt P19793); assay: as above
[19] = biological target: Thyroid hormone receptor beta (Homo sapiens) (UniProt P10828); assay: qHTS assay for small molecule antagonists of thyroid hormone receptor beta signaling (AID 588547; active = well fitted inhibition curve with a large enough effect in the signal ratio, with a control signal flat, not every such curve was filed as active; the % refers to the signal ratio;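 also: cells stimulated with 0.4 nM T3 agonist during compound exposure; series mostly up to about 77 µM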); conditions: TR-UAS-bla HEK293, beta-lactamase ratio, antagonist mode, 18 h
How it was run: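 TR-UAS-bla GripTite HEK293 cells in 2% charcoal/dextran FBS medium were preincubated 4 h at 37 C, given compound (0.59 nM to 92 uM) plus 0.4 nM T3 (final) for 18 h, then CCF4 for 2 h at RT; Hill fit gave IC50.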

## COc1ccc2c3c1OC1C[C@@H](O)C=C[C@@]31CCN(C)C2 (stereo partly specified)
[1]
  outcome: inactive

## CC(C)[C@H](CO)Nc1nc(Nc2ccc(C(=O)O)c(Cl)c2)c2ncn(C(C)C)c2n1
[1]
  outcome: inactive

## COc1ccccc1N1CCN(CCCNc2cc(=O)n(C)c(=O)n2C)CC1
[1]
  outcome: inactive
[15]
  Potency: inactive

## COc1ccc(-c2coc3cc(O)cc(O)c3c2=O)cc1
[1]
  outcome: inactive

## O=C1NC(=O)C(c2ccccc2)(c2ccccc2)N1
[6]
  activation: -3.98% (inactive) and -0.765% (inactive) and -12.7% (inactive)
[7]
  Potency: inactive
[8]
  max response: -66.4% and 31.2% and 54.5%
[9]
  outcome: inactive
[16]
  outcome: inactive
[17]
  max response: -1.34% and -8.57% and -15.1%
[18]
  outcome: inactive
[12]
  outcome: inactive
[13]
  max response: -8.37% and -14.2% and -3.37%
[14]
  max response: 15.9% (inactive) and 2.5% (inactive) and -5.42% (inactive)
[19]
  activity change % (negative = inhibition): -1.15% (inactive) and 6.61% (inactive)
[15]
  Potency: inactive

## OC[C@@H](O)[C@H](O)[C@H](O)[C@@H](O)CO
[15]
  Potency: inactive

## CC(C(=O)O)c1ccc(-c2ccccc2)c(F)c1 (stereo unspecified)
[15]
  Potency: inactive

## NCCS
[15]
  Potency: inactive

## O=C(O)Cc1cccc2ccccc12
[5]
  outcome: inactive
[8]
  max response: 10.6% and 0.107%
[9]
  outcome: inactive
[10]
  outcome: inactive
[11]
  outcome: inactive
[17]
  max response: -5.32% and -9%
[18]
  outcome: inactive
[13]
  max response: 4.01% and -7.8%
[14]
  max response: 3.25% (inactive) and 2.98% (inactive)
[19]
  activity change % (negative = inhibition): 9.53% (inactive) and -11.8% (inactive)
[15]
  Potency: inactive

## O=C(CCCCCCC(=O)Nc1ccccc1)NO
[15]
  Potency: inactive
